Five compounds from PubChem BioAssay (EPA / NIEHS) can be followed below.

Test [1] can be described thus: ACEA_ER_80hr: ACEA Biosciences xCELLigence Real-Time Cell Analysis on Estrogen Receptor Agonism for Proliferation (AID 2282667; active = hit-call score of the fitted dose curve at least 0.9, where 1 is the maximum). Particulars: T47D proliferation, impedance (xCELLigence), 80 h. In outline: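 T47D human breast cells were seeded on electrode plates, monitored overnight, then exposed continuously to compounds in eight-point 1:4 dilutions from 100 uM (max 0.5% DMSO). Impedance-based growth was read at 80 h, fitted upward relative to DMSO.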

Test [2] can be described thus: ATG_CRE_CIS: Attagene CIS-FACTORIAL HepG2 Assay for human cAMP Responsive Element (CRE) binding protein 3 (AID 2282926). The note with it: HepG2 CRE cis-reporter, Attagene multiplexed mRNA; actives raise or lower the signal. In short, it runs like this:
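Capillary electrophoresis of 6-FAM-labelled, HpaI-digested PCR products quantified reporter transcripts. These came from HepG2 transiently transfected with cis-element reporters and exposed to test chemicals for 24 hours, with DMSO defining baseline activity.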

Test [3] addresses CCAAT/enhancer-binding protein beta (Homo sapiens) (UniProt P17676). The test is described as follows: ATG_C_EBP_CIS: Attagene CIS-FACTORIAL HepG2 Assay for human CCAAT/Enhancer Binding Protein (C/EBP) beta (AID 2282927). Particulars: HepG2 Attagene cis-factorial transcription factor reporter; actives raise or lower the signal. In outline: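 Transiently transfected HepG2 (MRTU library, endogenous TF-driven promoters); 24 h dosing; total RNA → oligo(dT) RT → PCR → 6-FAM primer extension → HpaI digest → CE; fit bidirectionally vs DMSO.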

Test [4] in a line: ATG_CMV_CIS: Attagene CIS-FACTORIAL HepG2 Assay for human CMV (Internal Marker) (AID 2282928).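 Also: endpoint acts as a background internal control marker rather than a target.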 The note with it: HepG2 CMV promoter reporter, transcription factor profiling; actives raise or lower the signal. In outline: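 Fluorescence intensity of RT-PCR-derived reporter fragments, resolved by capillary electrophoresis, gives the signal. HepG2 liver cells bearing transfected cis-element reporters were treated 24 h; activity in either direction was fit relative to DMSO-treated controls.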

Test [5] is described as follows: ATG_DR4_LXR_CIS: Attagene CIS-FACTORIAL HepG2 Assay for human Liver X Receptor (LXR), DR4 submotif (AID 2282929). Particulars: HepG2 Attagene DR4 cis-reporter, mRNA transcription; actives raise or lower the signal. In short, it runs like this:
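Endogenous factor activity at a DR4 cis-element is read as reporter mRNA in transiently transfected HepG2 cells. Exposure lasts 24 h; transcripts are amplified, fluorescently labelled and sized by capillary electrophoresis, with DMSO as baseline.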

Test [6] has as its target Aryl hydrocarbon receptor (Homo sapiens) (UniProt P35869). The test is described as follows: ATG_Ahr_CIS: Attagene CIS-FACTORIAL HepG2 Assay for human Aryl Hydrocarbon Receptor (Ahr) (AID 2282930). Particulars: HepG2 AhR cis-factorial reporter transcription; actives raise or lower the signal. In short, it runs like this:
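Read-out: reporter mRNA quantified by RT-PCR with fluorescent primer extension and capillary electrophoresis. Human HepG2 liver cells carried transfected cis-promoter reporter units and were exposed to chemical for 24 h; gain or loss fitted relative to DMSO.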

A short description of test [7]: ATG_AP_1_CIS: Attagene CIS-FACTORIAL HepG2 Assay for human Activator Protein 1 (AP-1) (AID 2282931). The note with it: HepG2 Attagene cis-factorial AP-1 reporter mRNA; actives raise or lower the signal. In short, it runs like this: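 Fluorescence of labelled PCR fragments separated by capillary electrophoresis gives reporter mRNA levels. HepG2 with transfected cis-regulated reporter units, 24 h exposure; DMSO serves as baseline for bidirectional curve fits.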

A short description of test [8]: ATG_AP_2_CIS: Attagene CIS-FACTORIAL HepG2 Assay for human Activator Protein 2 (AP-2) (AID 2282932). Particulars: HepG2 AP-2 cis-reporter, Attagene transcription factor profiling; actives raise or lower the signal. In outline:
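Liver-derived HepG2 line, cis-reporter system measuring endogenous factors; 24 h dosing; reporter mRNA detected by fluorescent RT-PCR and capillary electrophoresis.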

Test [9] in a line: ATG_BRE_CIS: Attagene CIS-FACTORIAL HepG2 Assay for human Bone Morphogenetic Protein (BMP) Response Element (BRE) (AID 2282933). The note with it: HepG2 BMP response element reporter, Attagene transcription factor profiling; actives raise or lower the signal. In outline:
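A HepG2 multiplex reporter system measured inducible reporter mRNA 24 h post-dosing. Detection: RT-PCR, 6-FAM primer extension, HpaI digestion, capillary electrophoresis. Activity fitted bidirectionally relative to DMSO.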

The target in test [10] is Retinoic acid receptor alpha (Homo sapiens) (UniProt P10276). The test is described as follows: ATG_DR5_RAR_CIS: Attagene CIS-FACTORIAL HepG2 Assay for human Retinoic Acid Receptor Alpha (RARE), DR5 submotif (AID 2282934). Particulars: HepG2 Attagene cis-factorial RARE DR5 reporter, mRNA; actives raise or lower the signal. In short, it runs like this:
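Read-out: DR5-driven reporter transcript measured by RT-PCR, 6-FAM primer extension, HpaI digest and capillary electrophoresis. Human HepG2 liver cells carry transiently transfected cis-element reporter constructs; dosing lasts 24 h. Gain or loss of signal fitted against DMSO baseline.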

The target in test [11] is Transcription factor E2F1 (Homo sapiens) (UniProt Q01094). The test is described as follows: ATG_E2F_CIS: Attagene CIS-FACTORIAL HepG2 Assay for human E2F Transcription Factor 1 (AID 2282935). Particulars: HepG2 Attagene cis-reporter, E2F reporter RNA transcripts; actives raise or lower the signal. In short, it runs like this:
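Liver-derived HepG2 cells expressing transfected promoter-driven reporter units received test chemical for 24 hours. Signal gains or losses were fitted bidirectionally against DMSO.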

The nature of test [12]: ATG_E_Box_CIS: Attagene CIS-FACTORIAL HepG2 Assay for human Enhancer Box (E-box) (AID 2282936). The note with it: HepG2 E-box cis-reporter transcription, actives raise or lower the signal. In outline:
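In this cell-based setup, HepG2 cells bearing transfected promoter-driven reporter units were exposed to chemicals for 24 h; reporter transcripts were amplified, 6-FAM-labelled, cut with HpaI and sized by capillary electrophoresis.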

The nature of test [13]: ATG_M_61_CIS: Attagene CIS-FACTORIAL HepG2 Assay for M61 Transcription Factor (Internal Marker) (AID 2282937). The note with it: HepG2 Attagene CIS-FACTORIAL M61 internal marker reporter; actives raise or lower the signal. In short, it runs like this: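 This endpoint serves as an internal background control within a multiplexed HepG2 cis-reporter panel. Cells are exposed for 24 h; reporter mRNA is amplified, fluorescently labelled and sized by capillary electrophoresis, with DMSO as negative control.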

Test [14] can be described thus: ATG_EGR_CIS: Attagene CIS-FACTORIAL HepG2 Assay for human Early Growth Response 1 (EGR1) (AID 2282938). The note with it: HepG2 Attagene CIS-FACTORIAL EGR reporter mRNA; actives raise or lower the signal. In outline: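 HepG2, transient MRTU transfection (cis promoters), 24 h compound. RNA → RT (oligo-dT) → PCR → 6-FAM labelling → HpaI cut → CE fluorescence. Bidirectional fit, DMSO baseline.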

A short description of test [15]: ATG_ERE_CIS: Attagene CIS-FACTORIAL HepG2 Assay for Estrogen Response Element (ERE) (AID 2282940). Particulars: HepG2 ERE cis-reporter, Attagene RNA transcript; actives raise or lower the signal. In outline:
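Human liver cells (HepG2) bearing transiently transfected, promoter-regulated reporter units were exposed 24 h. Reporter mRNA induction was detected by capillary electrophoresis of labelled RT-PCR products and fitted bidirectionally to DMSO.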

Test [16] can be described thus: ATG_Ets_CIS: Attagene CIS-FACTORIAL HepG2 Assay for human Erythroblast Transformation Specific (ETS) (AID 2282941). The note with it: HepG2 ETS cis-reporter transcription, actives raise or lower the signal. In short, it runs like this: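 Multiplexed reporter transcript profiling: HepG2, 24 h treatment, total RNA to cDNA, PCR, 6-FAM labelling, HpaI cut, capillary electrophoresis. Gain- or loss-of-signal fitted against DMSO.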

In test [17] the target is Hepatocyte nuclear factor 3-beta (Homo sapiens) (UniProt Q9Y261). The test is described as follows: ATG_FoxA2_CIS: Attagene CIS-FACTORIAL HepG2 Assay for human Forkhead box A2 (FOXA2) (AID 2282942). Particulars: HepG2 cis-reporter transcription factor activity, 24 h; actives raise or lower the signal. In outline: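 Cells: HepG2, transient multiplex reporter transfection. Exposure 24 h. Detection: reporter-specific RT-PCR, fluorescent labelling, restriction digest, capillary electrophoresis. Analysis: bidirectional curve fit, DMSO as negative control.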

Test [18] in a line: ATG_FoxO_CIS: Attagene CIS-FACTORIAL HepG2 Assay for human Forkhead box O (FoxO) (AID 2282943). Particulars: HepG2 Attagene cis-reporter, FoxO element, mRNA; actives raise or lower the signal. In short, it runs like this:
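Read-out: fluorescence of 6-FAM-labelled reporter cDNA fragments resolved by capillary electrophoresis. Transiently transfected HepG2 cells were dosed for 24 h; activity fitted in both directions relative to DMSO controls.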

Test [19] in a line: ATG_GATA_CIS: Attagene CIS-FACTORIAL HepG2 Assay for human GATA Binding Protein (AID 2282944). The note with it: HepG2 GATA cis-element reporter, Attagene multiplex mRNA; actives raise or lower the signal. In short, it runs like this:
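Transfected cis-reporter HepG2 cells were treated with chemicals for 24 hours. Total RNA was then converted to cDNA, amplified with reporter-specific primers and analysed by fluorescent capillary electrophoresis, using DMSO-treated wells as baseline.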

Test [20] is described as follows: ATG_M_19_CIS: Attagene CIS-FACTORIAL HepG2 Assay for M19 Transcription Factor (Internal Marker) (AID 2282939). Particulars: HepG2 Attagene CIS-FACTORIAL M19 internal marker reporter; actives raise or lower the signal. In short, it runs like this:
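Chemical-treated HepG2 (24 h) with MRTU constructs; reporter transcripts detected by fluorescent RT-PCR fragment analysis on capillary electrophoresis. Internal background marker, DMSO as baseline.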

Structures are written as SMILES. Inconclusive results are not listed. Active and inactive are the calls of the source. The calls were made as follows, unless noted: active = hit-call score of the fitted dose curve at least 0.9, where 1 is the maximum; inactive = score below 0.9.

Sequence of CCAAT/enhancer-binding protein beta (Homo sapiens) (P17676 whole entry, looked up): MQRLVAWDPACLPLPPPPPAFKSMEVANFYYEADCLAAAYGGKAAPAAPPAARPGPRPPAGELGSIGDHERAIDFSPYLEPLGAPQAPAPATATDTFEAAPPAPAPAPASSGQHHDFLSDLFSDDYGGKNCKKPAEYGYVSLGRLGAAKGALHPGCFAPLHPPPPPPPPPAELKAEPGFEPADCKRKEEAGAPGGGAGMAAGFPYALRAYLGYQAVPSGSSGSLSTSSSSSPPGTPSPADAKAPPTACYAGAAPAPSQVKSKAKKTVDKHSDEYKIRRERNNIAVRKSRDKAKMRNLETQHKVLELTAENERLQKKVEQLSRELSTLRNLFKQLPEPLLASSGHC
Sequence of Hepatocyte nuclear factor 3-beta (Homo sapiens) (Q9Y261 whole entry, looked up): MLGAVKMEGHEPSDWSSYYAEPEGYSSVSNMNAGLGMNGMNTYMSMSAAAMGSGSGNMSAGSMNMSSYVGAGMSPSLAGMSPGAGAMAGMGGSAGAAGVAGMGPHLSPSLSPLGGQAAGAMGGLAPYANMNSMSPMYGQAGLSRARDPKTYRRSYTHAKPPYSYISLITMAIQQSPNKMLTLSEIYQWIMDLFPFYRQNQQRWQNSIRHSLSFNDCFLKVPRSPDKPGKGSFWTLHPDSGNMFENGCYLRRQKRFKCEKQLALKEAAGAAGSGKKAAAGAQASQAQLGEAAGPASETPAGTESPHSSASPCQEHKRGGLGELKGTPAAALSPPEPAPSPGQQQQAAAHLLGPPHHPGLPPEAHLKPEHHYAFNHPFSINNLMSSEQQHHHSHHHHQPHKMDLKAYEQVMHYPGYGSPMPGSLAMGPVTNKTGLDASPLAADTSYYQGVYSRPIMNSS
Sequence of Aryl hydrocarbon receptor (Homo sapiens) (P35869 whole entry, looked up): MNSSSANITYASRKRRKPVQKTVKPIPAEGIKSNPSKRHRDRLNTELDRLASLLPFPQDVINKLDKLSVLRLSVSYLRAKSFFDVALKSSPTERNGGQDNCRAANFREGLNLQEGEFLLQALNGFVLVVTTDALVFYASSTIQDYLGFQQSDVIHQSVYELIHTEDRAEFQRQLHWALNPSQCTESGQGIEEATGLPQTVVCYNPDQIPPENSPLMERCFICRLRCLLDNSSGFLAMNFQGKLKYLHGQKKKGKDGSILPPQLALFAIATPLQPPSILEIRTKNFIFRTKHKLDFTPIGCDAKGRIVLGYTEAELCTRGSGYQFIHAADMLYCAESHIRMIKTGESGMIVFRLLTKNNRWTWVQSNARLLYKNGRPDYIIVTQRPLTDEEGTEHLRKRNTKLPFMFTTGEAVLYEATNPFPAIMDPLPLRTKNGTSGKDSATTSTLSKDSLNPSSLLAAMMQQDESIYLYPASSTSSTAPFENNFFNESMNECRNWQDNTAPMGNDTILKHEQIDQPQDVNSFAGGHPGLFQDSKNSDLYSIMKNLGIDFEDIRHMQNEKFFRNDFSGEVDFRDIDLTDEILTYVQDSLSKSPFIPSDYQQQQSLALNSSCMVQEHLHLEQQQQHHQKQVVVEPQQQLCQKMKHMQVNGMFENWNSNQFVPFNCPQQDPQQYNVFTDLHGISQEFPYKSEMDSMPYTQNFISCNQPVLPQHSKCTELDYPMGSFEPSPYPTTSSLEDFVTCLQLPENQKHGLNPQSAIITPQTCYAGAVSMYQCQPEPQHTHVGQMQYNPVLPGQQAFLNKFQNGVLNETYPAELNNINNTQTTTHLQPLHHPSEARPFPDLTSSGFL
Sequence of Transcription factor E2F1 (Homo sapiens) (Q01094 whole entry, looked up): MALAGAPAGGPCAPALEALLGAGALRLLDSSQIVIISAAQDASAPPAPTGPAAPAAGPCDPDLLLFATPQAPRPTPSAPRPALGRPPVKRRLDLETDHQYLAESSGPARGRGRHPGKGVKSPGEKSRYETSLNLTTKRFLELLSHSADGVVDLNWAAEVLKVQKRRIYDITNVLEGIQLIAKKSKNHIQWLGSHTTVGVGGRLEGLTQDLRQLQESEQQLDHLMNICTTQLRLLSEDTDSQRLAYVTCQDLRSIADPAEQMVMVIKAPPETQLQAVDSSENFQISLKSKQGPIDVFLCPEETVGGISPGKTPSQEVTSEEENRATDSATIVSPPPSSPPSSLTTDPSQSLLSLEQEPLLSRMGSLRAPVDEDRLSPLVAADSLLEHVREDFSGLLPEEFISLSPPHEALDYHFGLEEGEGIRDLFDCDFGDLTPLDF
Sequence of Retinoic acid receptor alpha (Homo sapiens) (P10276 whole entry, looked up): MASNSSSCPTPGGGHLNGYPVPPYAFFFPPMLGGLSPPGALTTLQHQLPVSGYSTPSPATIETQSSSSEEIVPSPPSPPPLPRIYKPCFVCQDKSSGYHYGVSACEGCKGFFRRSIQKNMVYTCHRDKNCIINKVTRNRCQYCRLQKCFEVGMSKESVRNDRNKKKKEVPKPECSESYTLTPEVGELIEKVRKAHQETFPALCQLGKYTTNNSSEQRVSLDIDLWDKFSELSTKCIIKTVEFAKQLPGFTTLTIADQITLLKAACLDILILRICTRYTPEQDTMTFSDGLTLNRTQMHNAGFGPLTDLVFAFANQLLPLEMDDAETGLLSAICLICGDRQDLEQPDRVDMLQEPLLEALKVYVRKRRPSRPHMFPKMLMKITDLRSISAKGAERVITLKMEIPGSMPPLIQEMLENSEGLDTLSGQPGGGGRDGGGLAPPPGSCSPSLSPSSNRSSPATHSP

The AC50 is the midpoint of the concentration-response curve, whichever way the signal moves. With `CCCCCCCCCCCCC[N+](C)(C)Cc1ccccc1`, the compound was classed as inactive in test [1], in test [2], in test [3], in test [4], in [5] and in test [6]. Besides, the compound was called inactive in test [7], in test [8], in test [10], in [11], in test [12] and in test [13]. The outcome in test [14], in [15], in [16], in test [17], in [18] and in test [19] was inactive. For the same compound, the AC50 in test [9] is 5.63 µM (active).

Turning to `CSc1ccc(Cl)cc1`, the compound was classed as inactive in [1], in test [2], in test [3], in [4], in test [5] and in test [6]. Besides, the compound was classed as inactive in test [7], in [8], in [9], in test [11], in [12] and in [13]. Further, the compound was called inactive in [14], in test [20], in test [15], in test [16], in test [17] and in [18]. Moreover, in test [19], the call was inactive.

For `O=C1OC(=O)c2ccc3c4c(ccc1c24)C(=O)OC3=O`, the AC50 in test [1] was 0.0537 µM (active). For the same compound, the compound was classed as inactive in [2], in test [3], in [4], in [5], in test [6] and in test [7]. Also, the compound was classed as inactive in [8], in test [9], in test [11], in test [12], in test [13] and in test [14]. Moreover, the call in test [15], in [16], in [17], in test [18] and in test [19] was inactive.

Take `CC(C)Nc1ccc(NC(C)C)c2c1C(=O)c1ccccc1C2=O`: the result in test [1], in test [2], in test [3], in test [4], in test [5] and in [7] was inactive. In addition, the result in test [8], in test [9], in test [11], in test [12], in test [13] and in test [14] was inactive. In addition, the compound was called inactive in [20], in test [15], in [16], in [17], in test [18] and in test [19]. Moreover, the half-maximal activity concentration (AC50) in [6] is 3.35 µM (active).

In the case of `O=S(=O)(Cl)C(F)(F)C(F)(F)C(F)(F)C(F)(F)C(F)(F)C(F)(F)C(F)(F)C(F)(F)F`, the result in test [1], in test [2], in test [3], in [4], in [5] and in test [6] was inactive. The compound was called inactive in [8], in test [9], in test [11], in test [12], in test [13] and in test [14]. For the same compound, the outcome in test [20], in test [16], in test [17], in test [18] and in test [19] was inactive. For the same compound, the AC50 in test [7] was 57.3 µM (active); in test [15] it was 29.4 µM (active).
